An excerpt weighted towards active compounds, which were near 4.7% of everything screened.
PLK1 PBD inh: blocks phosphopeptide binding to human Plk1 polo box domain | P53350 | Plk1 PBD phosphopeptide binding, fluorescence polarization | inhibition, %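 (tested at about 20 µM)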 | 0.13% of 97,000 active; in the data active = inhibition above about 34%, passing the limit was not always enough
sdo1 growth: restores growth of sdo1-depleted yeast; S. cerevisiae sdo1-depleted JHY4D growth rescue, OD600 30 h; hits give high values; pdr5 snq2 efflux-pump mutant strain; z-score at 10 µM; 0.21% of 140,000 active;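 active = z-score above 3 at both the 24 hr and the 30 hr optical density reads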
Cav32 inh: human Cav3.2 channel inhibition, primary screen; O95180; Cav3.2-expressing cells, Fluo-4 calcium fluorescence FDSS; hits give low values; B-score at 10 µM; 4% of 100,000 active;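 active = single-dose well whose peak fluorescence ratio is a statistical outlier from its plate by either plate-standardised score or position-corrected B-score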
hDAT+cocaine: modulates human dopamine transporter uptake under cocaine; B-score at 10 µM; 1.3% of 110,000 active; LLC-PK1 hDAT cells, [14C]-dopamine uptake with cocaine IC80; actives deviate in either direction; Q01959; AID 449768;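 active = Z score or B-score, a plate-position-corrected score, falls beyond the plate's 99.7% confidence bounds, in either direction; inactive = both scores lie inside the 99.7% bounds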
Target sequence (Q01959 whole entry, looked up): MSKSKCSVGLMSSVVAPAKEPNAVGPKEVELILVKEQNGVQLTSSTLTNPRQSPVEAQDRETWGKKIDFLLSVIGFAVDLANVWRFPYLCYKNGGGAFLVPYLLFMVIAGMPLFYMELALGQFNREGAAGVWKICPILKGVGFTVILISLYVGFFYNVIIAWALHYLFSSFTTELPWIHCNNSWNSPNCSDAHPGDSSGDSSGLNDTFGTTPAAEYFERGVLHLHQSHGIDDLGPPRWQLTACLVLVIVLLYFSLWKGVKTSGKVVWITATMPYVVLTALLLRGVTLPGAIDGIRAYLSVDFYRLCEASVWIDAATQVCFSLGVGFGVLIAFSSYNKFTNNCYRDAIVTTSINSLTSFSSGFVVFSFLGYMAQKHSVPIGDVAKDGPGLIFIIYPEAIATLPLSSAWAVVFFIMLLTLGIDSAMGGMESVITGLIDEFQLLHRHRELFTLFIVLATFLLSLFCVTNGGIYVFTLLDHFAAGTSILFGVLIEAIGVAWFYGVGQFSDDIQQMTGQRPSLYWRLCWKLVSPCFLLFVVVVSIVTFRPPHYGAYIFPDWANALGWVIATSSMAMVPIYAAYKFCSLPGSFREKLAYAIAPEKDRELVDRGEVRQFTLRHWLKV
PLK1 inh: inhibitors of human PLK1 kinase | recombinant PLK1 kinase, TR-FRET peptide phosphorylation | inhibition, % at 10 µM | 0.53% of 97,000 active | AID 619;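 active = inhibition of 50% or more in the single-concentration screen; inactive = inhibition below 50%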
Pyk2 oligo antag: Pyk2 (human) oligomerization antagonism | 0.83% of 99,000 active | Q14289 | Q293 cells, Pyk2 FERM NanoBiT luminescence; hits give low values | z-score (the deposit names both 25 µM and 10 µM) | AID 1347419;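 active = Z-score of -3 or lower, scaled per plate to the spread of control and sample wells; inactive = z-score above -3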;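 note: negative z-score means lost luminescence so less FERM oligomerization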
Numbers stand for hits; . = inactive; / = no result shown.

SMILES	PLK1 PBD inh	sdo1 growth	Cav32 inh	hDAT+cocaine	PLK1 inh	Pyk2 oligo antag
O=C(CN(Cc1ccco1)C(=O)CNS(=O)(=O)c1ccccc1)NCc1ccc(F)cc1	.	.	.	.	.	.
O=C(Nc1cc(S(=O)(=O)Nc2ccc(Cl)cc2)ccc1N1CCCCC1)c1ccc(F)cc1Cl	/	.	/	/	/	/
COc1ccccc1Nc1nc(-c2sc(NC(=O)CC(C)C)nc2C)cs1	.	.	.	2.73	.	/
CNC(=S)N1N=C(c2ccc(C)cc2)CC1c1ccc(Cl)cc1 (stereo not given)	.	.	-6.25	.	.	.
CNC(=S)N1N=C(c2ccc(C)cc2)CC1c1ccc(Br)cc1 (stereo not given)	.	.	-6.26	.	.	.
CCN(CC)c1ccc(C2C3CCCCC3(O)CCN2C(=O)c2cccs2)cc1 (stereo not given)	/	.	/	/	/	/
S=C(Cc1cccnc1)N1CCOCC1	/	.	/	/	/	/
Cc1cc(C)cc(C(=O)N2CC(=O)Nc3ccccc32)c1	.	.	.	-3.29	.	.
Cc1cc2c(ncn2Cc2ccccc2)c(NS(C)(=O)=O)c1C	.	.	.	.	.	.
COc1cccc(Cn2nnc(C(=O)NCc3ccccc3Cl)c2N)c1	.	.	-3.91	.	.	/
CCc1ccc(NC(=O)C2(c3ccccc3)CC2(Cl)Cl)cc1 (stereo not given)	.	.	.	.	.	-3.07
Cc1cc(C)nc(SC2=CS(=O)(=O)c3ccccc32)n1	.	.	.	-7.7	.	.
Cc1ccc(-n2nc3c(c2NC(=O)c2cccs2)CSC3)cc1	.	.	-6.26	.	.	.
CSc1nc2ccc(NS(=O)(=O)c3ccc(Cl)s3)cc2s1	.	.	-5.56	.	.	.
Cc1cc2nc(CCN(C(=S)NCC(C)C)C3CCCC3)[nH]c2cc1C	.	.	-4.3	2.7	.	.
CCCc1cc(=O)[nH]c(SCC(=O)N(CC(C)C)C2CCS(=O)(=O)C2)n1 (stereo not given)	.	.	.	3.1	.	.
Cc1cccc(/C(N)=N/OC(=O)N2c3ccccc3Sc3ccccc32)c1	.	.	-4.92	.	.	.
Cc1cccc(-c2cc3nc(C)cc(NCCCn4ccnc4)n3n2)c1	.	.	.	.	.	.
O=C(COC(=O)Cc1c(Cl)cccc1Cl)Nc1ccc(OC(F)(F)F)cc1	/	.	/	/	/	/
CCC(Sc1nnnn1-c1ccccc1)C(=O)Nc1nc2ccccc2s1 (stereo not given)	.	.	-6.7	.	.	.
CCCCONc1ncnc2nonc12	/	.	/	/	/	/
Cc1cccc(NC(=O)C2(c3ccccc3)CC2(Cl)Cl)c1 (stereo not given)	.	.	-7.99	/	.	.
COc1cc2c(cc1NC(=O)Nc1ccc(F)cc1)oc1ccccc12	/	.	/	/	/	/
Cc1cc(Br)c(OCc2ccc(C(=O)N/N=C3\CC4CC=CC34)cc2)c(Br)c1 (stereo not given)	/	.	/	/	/	/
COc1ccc(/C=N/c2nc3ccccc3n2C)cc1OC	.	.	.	.	.	.
SMILES	PLK1 PBD inh	sdo1 growth	Cav32 inh	hDAT+cocaine	PLK1 inh	Pyk2 oligo antag
O=C(O)C[C@H](O)C[C@H](O)/C=C/c1c(C2CC2)nc2ccccc2c1-c1ccc(F)cc1	/	/	/	.	/	/
O=C(Nc1nc2ccc(Cl)cc2s1)c1ccc(Br)o1	.	.	-3.6	.	.	.
CC(=O)Nc1ccc(NC(=O)CN(c2cccc(C)c2)S(C)(=O)=O)cc1	.	.	.	.	.	.
CCC/C(O)=C1\C(=O)CC(c2ccccc2)CC1=NC(C)C(=O)O (stereo not given)	/	.	/	/	/	/
COc1ccc(Cc2c[nH]c(=O)[nH]c2=O)cc1	.	.	.	.	.	.
CN1CCN(CC(=O)N2c3ccccc3C(C)(c3ccccc3)CC2(C)C)CC1 (stereo not given)	.	.	.	.	.	.
Cc1[nH]c2ccccc2c1SCC(=O)N1CCCc2ccccc21	.	.	-4.8	.	.	/
COc1ccc(C(=O)Nc2sc(C)c(C)c2CN2CC(C)OC(C)C2)cc1 (stereo not given)	/	.	/	/	/	/
CCOC(=O)C1(C(F)(F)F)N=C(c2cccnc2)OC(N2CCCCC2)=N1 (stereo not given)	/	.	/	/	/	/
COc1ccc(S(=O)(=O)Cc2ccc(C(=O)N3CCN(c4ccccn4)CC3)o2)cc1	.	.	.	.	65.8	/
CC(C)(C)n1nnnc1C(c1cccs1)N1CCCc2ccccc21 (stereo not given)	.	.	-5.92	.	.	.
CC(=O)Oc1ccccc1-c1nc(C)nc(N(C)C(C)=O)n1	/	.	.	-2.81	/	.
O=C(NCc1ccccc1Cl)c1ccc(S(=O)(=O)Nc2cccc(C(F)(F)F)c2)cc1	/	.	/	/	/	/
CC(=O)c1ccc(OC(C)C)c(Cc2c(O)nc(N)[nH]c2=O)c1	/	.	/	/	/	/
CCN(CC)S(=O)(=O)c1ccc(C)c(C)c1	.	.	.	.	.	.
Cc1ccc(/C=C/C(=O)c2cc(Br)ccc2OC(=O)c2ccco2)cc1	.	.	.	.	.	.
C/C(CCN1CCc2nc(-c3ccccc3)c(-c3ccccc3)cc2C1)=N\O[C@@H](C)c1cn([C@H](CO)Cc2ccccc2)nn1	/	.	/	/	/	/
COc1ccc(OC)c(NC(=O)CSc2nnc(Cc3cccn3C)n2CCc2ccccc2)c1	.	.	.	2.97	.	.
CC(C)c1ccc(C2CC(c3ccc(Br)cc3)=NN2C(N)=S)cc1 (stereo not given)	/	.	/	/	/	/
Cc1cccc(OCCn2c(S(=O)(=O)O)nc3ccccc32)c1	.	.	.	.	.	.
COC(=O)c1cc(-c2c(C)oc3cc(OC(C)C)ccc3c2=O)c(C)o1	/	.	.	.	/	.
Cc1cccc(-n2c(O)c(C=Nc3c(C)n(C)n(-c4ccccc4)c3=O)c3ccccc3c2=O)n1	.	.	.	3.8	.	.
CCCCc1c(C)nc(Nc2ccc(OC)cc2)[nH]c1=O	/	.	/	/	/	/
CCOc1ccccc1N(CC(=O)Nc1cc(OC)ccc1OC)S(C)(=O)=O	.	.	.	-9.1	.	.
Cc1c2cc(O)c(=O)cc-2oc2cc(O)c(O)cc12	130.4	.	-3.9	.	.	.
SMILES	PLK1 PBD inh	sdo1 growth	Cav32 inh	hDAT+cocaine	PLK1 inh	Pyk2 oligo antag
Cc1ccc2nc(SCc3nc4c(cnn4-c4ccccc4)c(=O)[nH]3)[nH]c2c1	.	.	/	/	54	.
CCOC(=O)C(NCCc1ccccc1F)(NC(C)=O)C(F)(F)F (stereo not given)	/	.	/	/	/	/
CN1CCN(S(=O)(=O)c2ccc3[nH]c(=O)oc3c2)CC1	/	.	/	/	/	/
O=S(=O)(Nc1cc2nc3ccccc3nc2n1Cc1ccccc1)c1ccc(Cl)cc1	/	.	/	/	/	/
CC(C)C[C@H](NC(=O)OC(C)(C)C)c1nnc(SCC(=O)Nc2ccc(Br)cc2)o1	.	.	-6.5	.	.	.
O=C(NCCC(c1ccccc1)c1ccccc1)c1ccc(Br)o1	.	.	-6.46	.	.	.
Cc1cccc2cc(CN(C(=S)NCC(C)C)C3CCCC3)c(=O)[nH]c12	/	.	/	/	/	/
O=C(CCC(=O)OCC(=O)c1ccc(Cl)cc1)NC1CCCCC1	.	.	.	.	.	.
O=C(Nc1ccc2c(c1)OCO2)C1CCN(Cc2cnn(-c3ccccc3)c2-n2cccc2)CC1	.	.	-5.18	.	.	.

Source: PubChem (several laboratories)
